Assay results as given in PubChem BioAssay (NCI).
The panel holds about 79,000 compounds, 15% with a hit somewhere; the sample as a whole holds those more often. Activity calls are given as the source filed them. Rule as the data show it: active = growth inhibition above about 70%; inactive = the rest.

Columns and labels:
[1] = NCI Yeast Anticancer Drug Screen. Data for the rad52 strain (AID 147);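 also: 0% = growth of vehicle-treated control cultures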; conditions: S. cerevisiae rad52 mutant growth inhibition, active compounds read high
How it was run: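 Compounds are applied to a genetically defined yeast strain lacking normal DNA damage repair, and inhibition of growth is expressed relative to cultures given vehicle only.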

[2] = NCI Yeast Anticancer Drug Screen. Data for the wt1 strain (AID 149);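 also: 0% = growth of vehicle-treated wt1 cultures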; conditions: S. cerevisiae wt1 strain (SPY 50644) growth inhibition, active compounds read high
How it was run: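 Vehicle-normalised growth inhibition; strain wt1; compound exposure.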

[3] = NCI Yeast Anticancer Drug Screen. Data for the rad50EPP+ strain (AID 151);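 also: 0% = growth of vehicle-treated control cultures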; conditions: S. cerevisiae rad50 mutant strain, active compounds read high
How it was run: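 Compounds were applied to the rad50EPP+ yeast strain, which bears a defined DNA repair alteration, and growth inhibition was determined relative to vehicle-treated cultures.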

[4] = NCI Yeast Anticancer Drug Screen. Data for the mgt1 strain (AID 153); conditions: S. cerevisiae mgt1 mutant growth inhibition, active compounds read high
How it was run: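 Strain: mgt1 yeast, one of a set carrying defined DNA damage repair or cell cycle control alterations. Compound-treated growth compared with vehicle.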

[5] = NCI Yeast Anticancer Drug Screen. Data for the rad50 strain (AID 155);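 also: 0% = growth of vehicle-only cultures of the same strain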; conditions: S. cerevisiae rad50 strain growth inhibition, active compounds read high
How it was run: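 A DNA repair-deficient yeast mutant serves as the test organism; compound-induced growth inhibition is calculated against vehicle-treated cells.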

[6] = NCI Yeast Anticancer Drug Screen. Data for the mec2-1 strain (AID 157); conditions: S. cerevisiae mec2-1 strain, active compounds read high
How it was run: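 Strain: mec2-1 (DNA repair/cell cycle alteration). Compound exposure, then growth measured; inhibition expressed relative to vehicle.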

[7] = NCI Yeast Anticancer Drug Screen. Data for the rad14 strain (AID 159);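 also: 0% = growth of vehicle-treated control cultures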; conditions: S. cerevisiae rad14 strain growth inhibition, active compounds read high
How it was run: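 Vehicle-treated cultures served as the baseline for growth inhibition of a DNA repair-mutant yeast strain exposed to each compound.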

[8] = NCI Yeast Anticancer Drug Screen. Data for the sgs1 mgt1 strain (AID 161);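 also: 0% = growth of cultures given vehicle only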; conditions: S. cerevisiae sgs1 mgt1 strain, active compounds read high
How it was run: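 Inhibition of yeast growth, normalised to vehicle-treated controls, is reported for a strain bearing genetic alterations in DNA damage repair.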

[9] = NCI Yeast Anticancer Drug Screen. Data for the CLN2oe strain (AID 163);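 also: 0% = growth of vehicle-only control cultures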; conditions: S. cerevisiae CLN2oe strain, active compounds read high
How it was run: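 Growth of a genetically modified yeast strain is measured after compound exposure and compared with cultures given vehicle alone.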

[10] = NCI Yeast Anticancer Drug Screen. Data for the cln2 rad14 strain (AID 165);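 also: 0% = growth equal to vehicle treated cultures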; conditions: S. cerevisiae cln2 rad14 strain, active compounds read high
How it was run: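 Compounds are applied to the cln2 rad14 yeast strain, and growth is then compared with that of vehicle-treated cultures to give inhibition.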

[11] = NCI Yeast Anticancer Drug Screen. Data for the bub3 strain (AID 167); conditions: S. cerevisiae bub3 mutant strain, active compounds read high
How it was run: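 Inhibition values come from growth of compound-treated mutant yeast normalised to vehicle-treated controls.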

[12] = NCI Yeast Anticancer Drug Screen. Data for the mlh1 strain (AID 171);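 also: 0% = growth of vehicle-treated control cultures of the same strain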; conditions: S. cerevisiae mlh1 strain growth inhibition, active compounds read high
How it was run: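 Growth of the mutant yeast strain after compound exposure, expressed as inhibition relative to vehicle-only controls.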

[13] = NCI Yeast Anticancer Drug Screen. Data for the sgs1 strain (AID 173);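 also: 0% = growth of vehicle-only control cultures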; conditions: S. cerevisiae sgs1 mutant, active compounds read high
How it was run: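 Growth of a yeast strain bearing a defined genetic alteration is measured after compound treatment. Inhibition is expressed relative to vehicle-only controls.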

[14] = NCI Yeast Anticancer Drug Screen. Data for the mlh1 rad18 strain (AID 175); conditions: S. cerevisiae mlh1 rad18 strain growth inhibition, active compounds read high
How it was run: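 Read-out is yeast growth inhibition, calculated against vehicle-only controls. The compound was applied to a strain engineered with DNA damage repair alterations.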

[15] = NCI Yeast Anticancer Drug Screen. Data for the rad18 strain (AID 177); conditions: S. cerevisiae rad18 mutant growth inhibition, active compounds read high
How it was run: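 Growth of the mutant yeast strain after compound exposure, normalised to vehicle-only cultures.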

[16] = NCI Yeast Anticancer Drug Screen. Data for the wt2 strain (AID 169);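 also: 0% = growth of vehicle-treated yeast cultures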; conditions: S. cerevisiae wt2 strain growth inhibition, active compounds read high
How it was run: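 This strain belongs to a panel of yeast strains with defined genetic alterations in DNA damage repair or cell cycle control. Compounds are applied, and growth inhibition is measured against vehicle-treated cultures.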

[17] = at 5.0 µM (retest, dose inferred, filed as 0.5)
[18] = at 50.0 µM (retest, dose inferred, filed as 5.0)

Measured: growth inhibition

COC(C(O)CO)C(O)C(O)C(=O)NNc1ccccc1 (stereo unspecified)
inactive: [1]; at 1.2 µM 12% | [1]; at 3.7 µM 23% | [1]; at 11.0 µM 45% | [1]; at 33.0 µM 61% | [2]; at 1.2 µM 1% | [2]; at 3.7 µM 5% | [2]; at 11.0 µM 29% | [2]; at 33.0 µM 36% | [2]; at 100.0 µM 66% | [3]; at 1.2 µM 15% | [3]; at 3.7 µM 29% | [3]; at 11.0 µM 37% | [3]; at 33.0 µM 41% | [3]; at 100.0 µM 68% | [4]; at 1.2 µM -1% | [4]; at 3.7 µM 11% | [4]; at 11.0 µM 29% | [4]; at 33.0 µM 26% | [5]; at 1.2 µM 35% | [5]; at 3.7 µM 41% | [5]; [17] 9% | [5]; at 11.0 µM 68% | [6]; at 1.2 µM 0% | [6]; at 3.7 µM 4% | [6]; [17] 7% | [6]; at 11.0 µM 40% | [6]; at 33.0 µM 31% | [6]; at 50.0 µM 54.4% | [7]; at 1.2 µM 6% | [7]; at 3.7 µM 9% | [7]; at 11.0 µM 19% | [7]; at 33.0 µM 21% | [8]; [17] 15% | [9]; at 1.2 µM 8% | [9]; at 3.7 µM 7% | [9]; at 11.0 µM 57% | [9]; at 33.0 µM 62% | [10]; [17] 5% | [10]; [18] 68% | [11]; at 1.2 µM -1% | [11]; at 3.7 µM 1% | [11]; [17] 23% | [11]; at 11.0 µM 26% | [11]; at 33.0 µM 34% | [12]; at 1.2 µM 2% | [12]; at 3.7 µM 9% | [12]; at 11.0 µM 44% | [12]; at 33.0 µM 61% | [13]; at 1.2 µM -11% | [13]; at 3.7 µM 34% | [13]; at 11.0 µM 47% | [13]; at 33.0 µM 68% | [14]; [17] 28% | [15]; at 1.2 µM 17% | [15]; at 3.7 µM 49%
active: [1]; at 100.0 µM 93% | [4]; at 100.0 µM 94% | [5]; at 33.0 µM 79% | [5]; [18] 71% | [5]; at 50.0 µM 96.1% | [5]; at 100.0 µM 96% | [6]; [18] 76% | [6]; at 100.0 µM 94% | [7]; at 100.0 µM 84% | [8]; [18] 80% | [8]; at 50.0 µM 94.7% | [9]; at 100.0 µM 97% | [10]; at 50.0 µM 89% | [11]; [18] 97% | [11]; at 50.0 µM 96.1% | [11]; at 100.0 µM 93% | [12]; at 100.0 µM 97% | [13]; at 100.0 µM 97% | [14]; [18] 96% | [14]; at 50.0 µM 94.5% | [15]; at 11.0 µM 79% | [15]; at 33.0 µM 78% | [15]; at 100.0 µM 97%

CCc1nc2ccc(NCCN(C)C)c3c(=O)c4ccccc4n1c23
active: [1]; at 33.0 µM 81% | [1]; at 100.0 µM 85% | [3]; at 100.0 µM 71% | [5]; at 11.0 µM 74% | [5]; at 33.0 µM 89% | [5]; [18] 86% | [5]; at 100.0 µM 91% | [14]; at 50.0 µM 83.8% | [15]; at 100.0 µM 80%
inactive: [1]; at 1.2 µM 12% | [1]; at 3.7 µM 39% | [1]; at 11.0 µM 60% | [2]; at 1.2 µM 25% | [2]; at 3.7 µM 29% | [2]; at 11.0 µM 31% | [2]; at 33.0 µM 22% | [2]; at 100.0 µM 22% | [3]; at 1.2 µM 14% | [3]; at 3.7 µM 26% | [3]; at 11.0 µM 39% | [3]; at 33.0 µM 57% | [4]; at 1.2 µM 37% | [4]; at 3.7 µM 38% | [4]; at 11.0 µM 29% | [4]; at 33.0 µM 23% | [4]; at 100.0 µM 40% | [5]; at 1.2 µM 46% | [5]; at 3.7 µM 49% | [5]; [17] 38% | [5]; at 50.0 µM 29.1% | [6]; at 1.2 µM 25% | [6]; at 3.7 µM 26% | [6]; [17] 4% | [6]; at 11.0 µM 11% | [6]; at 33.0 µM 24% | [6]; [18] 40% | [6]; at 50.0 µM 20.1% | [6]; at 100.0 µM 16% | [7]; at 1.2 µM 31% | [7]; at 3.7 µM 33% | [7]; at 11.0 µM 35% | [7]; at 33.0 µM 37% | [7]; at 100.0 µM 58% | [8]; [17] 3% | [8]; [18] 28% | [8]; at 50.0 µM 19.6% | [9]; at 1.2 µM 18% | [9]; at 3.7 µM 13% | [9]; at 11.0 µM 17% | [9]; at 33.0 µM 33% | [9]; at 100.0 µM 46% | [10]; [17] 14% | [10]; [18] 26% | [10]; at 50.0 µM 21.8% | [11]; at 1.2 µM 9% | [11]; at 3.7 µM 11% | [11]; [17] 4% | [11]; at 11.0 µM 5% | [11]; at 33.0 µM 3% | [11]; [18] 32% | [11]; at 50.0 µM -4.2% | [11]; at 100.0 µM 26% | [16]; at 1.2 µM -39% | [16]; at 3.7 µM -34% | [16]; at 11.0 µM -29% | [16]; at 33.0 µM -31% | [16]; at 100.0 µM 5% | [13]; at 1.2 µM 18% | [13]; at 3.7 µM 15% | [13]; at 11.0 µM 28% | [13]; at 33.0 µM 22% | [13]; at 100.0 µM 54% | [14]; [17] 14% | [14]; [18] 53% | [15]; at 1.2 µM 30% | [15]; at 3.7 µM 42% | [15]; at 11.0 µM 44% | [15]; at 33.0 µM 63%
